# LASV entry inh: blocks Lassa virus binding to or entry into cells; AID 540256; 1.2% of 300,000 active; Lassa virus pseudotype entry inhibition, cell reporter; Potency, µM (series often up to 37.9 µM), actives largely listed as inhibitors; calls by dose curve; tested in HEK293 cells; also: nearly all actives have a fitted effect of over 50% in size
# VACV Venus inh: inhibitors of vaccinia virus (Venus reporter); Vaccinia virus Venus reporter expression, fluorescence; Potency, µM (highest dose often 36.5 µM), actives largely listed as inhibitors; AID 720580; 0.46% of 330,000 active; calls by dose curve; tested in A549 cells; also: nearly all actives have a fitted effect of over 30% in size
# Marburg entry inh: blocks Marburg virus binding to or entry into cells. 1.8% of 300,000 active. Potency, µM (highest dose often 37.8 µM), usual class: inhibitors. Marburg virus pseudotyped entry inhibition, cell reporter; calls by dose curve; tested in HEK293 cells
# HCV inhibitor: HCV inhibition. Huh7.5.1 HCVcc-Cre infection, luciferase reporter, 44 h. Potency, µM (titrated, usually from 41.8 µM), usual class: inhibitors. 3.4% of 340,000 active
#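 HCVcc-Cre virus at an moi near 0.5 was added right after compound to cells cultured 4 h from seeding (1,000 cells/well). Luciferase activity was determined 44 h later, 15 min after substrate addition at RT.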
# HCMV antiviral: human cytomegalovirus inhibition; HFF cells, HCMV-luciferase reporter, 72 h; hits give low values; activity change, negative = inhibition, % at 57.5 µM; 4.5% of 410,000 active; in the data active = activity change below about -60%; inconclusive = no clear call, values can overlap the other calls; inactive = above about -39%
#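 Human foreskin fibroblasts infected with luciferase-reporter HCMV at MOI 1 PFU/cell, compounds at two doses. Luciferase measured 72 h post infection; normalized to buffer-only basal and Salinomycin (10uM) controls.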
# VACV mCherry inh: inhibitors of vaccinia virus infection (mCherry reporter signal); Vaccinia virus mCherry reporter infection, fluorescence; Potency, µM (highest dose often 36.5 µM), actives largely listed as inhibitors; 0.63% of 310,000 active; AID 720579; calls by dose curve; tested in A549 cells; also: nearly all actives have a fitted effect of over 35% in size
# HCV inh confirm: HCV inhibition, cherry-pick confirmation; shares compounds with HCV inhibitor; HCVcc-Cre infectious virus cell assay, luciferase, inhibition; 78% of 640 active; Potency, µM (top dose mostly 41.8 µM), usual class: inhibitors; also: nearly all actives have a fitted effect of over 80% in size
# HCV cytotox: counter-screen for HCV inhibitors: host cell cytotoxicity; shares compounds with HCV inhibitor; HCV host cell line cytotoxicity counterscreen; Potency, µM (series often up to 41.8 µM), most hits filed as inhibitors; 22% of 640 active; AID 720576;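 also: 44 h compound exposure; nearly all actives have a fitted effect of over 55% in size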
# Hits are given with their value; . = inactive; ? = inconclusive; / = not tested or not shown; [ ] = remark or other dose. Sampled rows, rich in hits. Any-hit rate of the full collection: about 7.8%. Unless noted, calls follow the shape of the dose curve; as a rule, active = well fitted curve in the direction sought with a large enough effect; inconclusive = small, poorly fitted or top-dose-only effect, or another doubt; inactive = no such curve, though single readings can be large; an effect the other way counts as inactive or inconclusive.
SMILES,LASV entry inh,VACV Venus inh,Marburg entry inh,HCV inhibitor,HCMV antiviral,VACV mCherry inh,HCV inh confirm,HCV cytotox
NC(=O)c1nn(-c2cccc(Cl)c2)c(=O)cc1O,.,/,?,.,.,/,/,/
Nc1nc2ccc([N+](=O)[O-])cc2[nH]1,/,.,/,.,.,.,/,/
CCOc1ccccc1CNC(=O)c1ccc(Sc2ccc(Cl)cc2)c(NC(C)=O)c1,.,.,.,?,.,.,12.5µM,.
COc1ccc(CCn2c(SCC(=O)Nc3cc(C)on3)nc3ccsc3c2=O)cc1OC,.,/,?,?,.,/,?,.
O=C1S/C(=C/c2ccc(N3CCOCC3)o2)C(=O)N1Cc1c(F)cccc1Cl,.,/,?,?,.,/,12.5µM,.
Cc1cc(SCC(=O)c2ccccc2)n2ncc(-c3ccccc3)c2n1,/,/,/,?,.,/,?,.
CC(C)(O)C#Cc1ccc([C@@H]2C[C@H]3CN(c4ccccc4)C(=O)[C@]34CCCN24)s1,?,?,?,?,-99.2,?,7.05µM,.
O=C(N/N=C1\CCCc2c1[nH]c1ccc(Cl)cc21)c1ccncc1,/,/,.,3.16µM,?,/,8.87µM,?
O=C(c1cn(-c2ccccc2)nc1-c1cccc([N+](=O)[O-])c1)N1CCCCC1,.,.,.,?,?,.,11.2µM,.
CCCCSc1nc2sc3c(c2c(=O)n1-c1ccccc1)CCN(C)C3,/,/,/,?,.,/,12.5µM,.
Cc1ccc(-c2nnc(Nc3cccc(C(F)(F)F)c3)c3ccccc23)cc1S(=O)(=O)N1CCOCC1,.,.,/,/,?,.,/,/
O=C(Nc1cccnc1)c1cccc(-c2cc3ccccc3oc2=O)c1,.,.,.,.,.,.,/,/
CCc1nn2cc(C(=O)c3ccccc3O)cnc2c1-c1ccc(F)cc1,.,.,.,?,.,.,11.2µM,.
Cc1cc(/C=C2\SC(=S)N(C)C2=O)c(C)n1-c1cccc(O)c1,/,.,/,4.47µM,-92.0,?,25µM,25µM
Cc1cc(C)cc(N=c2c([N+](=O)[O-])nn(-c3ccc(Cl)cc3)n2O)c1,.,.,.,?,.,.,15.8µM,.
COc1ccccc1NC(=O)c1c(C)cc(C)nc1SCC(=O)Nc1cccc(C)c1,?,.,.,/,.,.,/,/
CCOC(=O)N1CCN(C(=O)c2ccc3c(=O)n(Cc4ccc(Cl)cc4)c(=S)[nH]c3c2)CC1,.,.,?,.,.,?,/,/
COc1ccc(Cl)cc1NC(=O)C(OC)c1ccccc1 (stereo not drawn),.,.,?,6.31µM,.,.,19.9µM,.
Nc1ncnc2c1ncn2C1O[C@H](CO)[C@@H](O)[C@@H]1O (stereo partly drawn),/,.,/,.,.,.,/,/
CCOC(=O)C1(Cc2ccccc2C(F)(F)F)CCN(C2CCN(C(C)C)CC2)CC1,?,/,7.3µM,3.16µM,-68.6,/,11.2µM,.
Cc1nnc(SCC(=O)Nc2nccs2)s1,.,/,.,.,.,/,/,/
CC(=O)NC(NC(=S)Nc1ccc(S(N)(=O)=O)cc1)C(Cl)(Cl)Cl (stereo not drawn),/,/,/,.,.,/,/,/
COc1ccc(OC)c(NC(=O)c2ccccc2SC)c1,.,/,?,8.91µM,.,/,?,.
CCCCN(CC)CCCNC(=O)C1CCCN(c2ncnc3c2nc2n3CCCCC2)C1 (stereo not drawn),.,.,/,/,.,.,/,/
Cc1cc(C)c2nc(-c3ccccn3)cc(C(=O)NCCc3ccc(S(N)(=O)=O)cc3)c2c1,.,.,.,.,.,.,/,/
SMILES,LASV entry inh,VACV Venus inh,Marburg entry inh,HCV inhibitor,HCMV antiviral,VACV mCherry inh,HCV inh confirm,HCV cytotox
COc1cc(Cl)c(C)cc1NC(=O)CSc1cc(Cl)ccc1Cl,?,.,.,?,.,.,11.2µM,.
CC(C)OCCCn1c(=O)c2ccccc2n2c(-c3ccc(F)c(F)c3)nnc12,.,.,?,/,.,.,/,/
O=C(/C=C/c1ccc(F)cc1)Nc1nc2n(n1)C(c1ccc(Cl)cc1)C=C(c1ccccc1)N2 (stereo not drawn),.,.,?,/,.,.,/,/
Clc1ccc2nc(-c3ccc(Br)s3)cn2c1,8.2µM,/,?,?,.,/,6.28µM,?
COc1cc(=O)n2c(c1C(=O)N(C)Cc1ccsc1)CCN(Cc1cnn(C)c1C)CC2,/,.,/,/,/,.,/,/
CCOC(=O)C1CCCN(S(=O)(=O)c2ccc(S(=O)(=O)N(CC)CC)cc2)C1 (stereo not drawn),/,.,/,0.891µM,-69.8,.,0.705µM,1.77µM
Cc1ccc(-c2[nH]ncc2CNC(C)c2ccccc2)cc1 (stereo not drawn),/,.,/,/,/,.,/,/
Cc1cccc(CN2C(=O)N/C(=C/c3cc(C)n(-c4cc(C)ccn4)c3C)C2=O)c1,11.2µM,.,?,1.78µM,/,/,15.8µM,.
COc1ccc(NC(=O)COC(=O)c2c3c(nc4ccccc24)CCCC3)cc1Cl,?,?,?,4.47µM,?,?,4.99µM,31.5µM
CCCn1c(N)c(C(=O)COc2ccc(Br)cc2F)c(=O)n(C)c1=O,/,/,/,?,?,/,22.3µM,.
Cc1nn(C)c(Nc2ccc(Br)cc2)c1Br,/,.,.,3.55µM,-83.2,.,4.99µM,8.87µM
COc1ccc(Cl)cc1NC(=O)c1cc(S(=O)(=O)N(C)Cc2ccccc2)ccc1F,.,.,/,/,.,.,/,/
CCC1(C2CCN(Cc3cccc(Cl)c3)CC2)NC(=O)N(CC2COc3ccccc3O2)C1=O (stereo not drawn),/,.,/,/,/,.,/,/
CCOc1cc(CNC(C)(C)C)ccc1OCC(=O)Nc1cccc(C(F)(F)F)c1,.,.,?,?,.,.,3.15µM,.
Cc1cc2oc(C(=O)NCCc3ccc(S(N)(=O)=O)cc3)c(C)c2cc1C,.,.,.,?,.,.,?,.
CCC1CCCCN1C(=O)c1cc(COc2ccc3ncccc3c2)on1 (stereo not drawn),?,.,?,3.16µM,-91.0,?,1.77µM,3.15µM
COc1ccccc1CN1CCOc2ccc(CN3CCCCC3CO)cc2C1 (stereo not drawn),/,.,/,/,/,.,/,/
O=C(O)CCc1ccc2ccccc2c1,/,.,/,/,/,.,/,/
O=C(Cc1csc(Nc2nc(=S)[nH]c3ccccc23)n1)N1CCN(c2cccc(C(F)(F)F)c2)CC1,/,.,.,5.62µM,.,.,12.5µM,12.5µM
CCc1ccc(OCc2ccc(C(=O)NCc3ccccn3)o2)cc1,.,.,?,.,.,/,/,/
Cn1ncc2c(NCCc3ccccc3)nc(Cl)nc21,.,.,.,?,.,.,25µM,.
COc1ccc(Br)cc1/C=C/C(=O)Nc1ccc(C)cc1,?,.,?,?,.,?,7.05µM,.
O=C(OCCOc1cccc(Cl)c1)c1cc(S(=O)(=O)N2CCCCC2)ccc1N1CCOCC1,?,?,?,?,-88.2,?,3.53µM,6.28µM
COc1ccc(C)cc1NC(=O)C(Cc1ccccc1)NS(=O)(=O)c1cccs1 (stereo not drawn),.,.,/,/,.,.,/,/
